Compound activity: PubChem BioAssay, several laboratories
An excerpt weighted towards active compounds, which were near 2.3% of everything screened.
SENP6 inh: SENP6 protease inhibition; Q9GZR1; Recombinant SENP6 catalytic domain, aminoluciferin luminescence; inhibition, % at 10 µM; 1.8% of 330,000 active; AID 2599;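 active = inhibition above about 50% at the single tested dose, limit read from the data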;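 also: plate controls were DMSO wells with enzyme for no effect and DMSO wells lacking enzyme for full effect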
HSP90 refold inh: HSP90 refolding inhibition in rabbit reticulocyte lysate. luciferase refolding luminescence, 3 h. AID 1789. 0.91% of 290,000 active. inhibition, % at 5.6 µM;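 active = inhibition above the screen-wide mean plus 3 SD, computed separately per campaign, cut at about 16% in these data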;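 also: 0% = DMSO wells and 100% = 60 µM geldanamycin wells; inhibitors lower the luminescence because luciferase stays unfolded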
SENP8 block-1: SENP8 (human) protease inhibition; Q96LD8; recombinant SENP8, Nedd8 substrate fluorescence; inhibition, % at 20 µM; 0.64% of 360,000 active; AID 602440; in the data active = inhibition mostly above about 40%, no sharp cut-off; inactive = mostly below about 27%
Target sequence (Q96LD8 whole entry, looked up): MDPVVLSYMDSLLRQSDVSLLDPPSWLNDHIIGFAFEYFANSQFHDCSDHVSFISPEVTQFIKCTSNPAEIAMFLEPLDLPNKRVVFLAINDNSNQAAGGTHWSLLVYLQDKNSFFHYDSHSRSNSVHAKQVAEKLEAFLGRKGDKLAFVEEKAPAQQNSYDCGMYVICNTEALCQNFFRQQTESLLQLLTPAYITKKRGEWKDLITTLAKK
SENP8 block-2: SENP8 protease inhibition; purified SENP8, Z-RLRGG-aminoluciferin cleavage, luminescence; inhibition, % at 10 µM; 1.2% of 330,000 active; AID 2540; in the data active = inhibition above about 50%
SENP7 block: inhibitors of human SENP7 protease; Q9BQF6; recombinant SENP7, Z-RLRGG-aminoluciferin luminescence, 40 min; inhibition, % at 5 µM; 1.5% of 330,000 active;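 active = inhibition above about 50% at the single test dose, limit read from the data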;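 also: plate controls were DMSO with enzyme for no effect and no enzyme buffer wells for full effect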
Target sequence (Q9BQF6 706-1050 limits assumed): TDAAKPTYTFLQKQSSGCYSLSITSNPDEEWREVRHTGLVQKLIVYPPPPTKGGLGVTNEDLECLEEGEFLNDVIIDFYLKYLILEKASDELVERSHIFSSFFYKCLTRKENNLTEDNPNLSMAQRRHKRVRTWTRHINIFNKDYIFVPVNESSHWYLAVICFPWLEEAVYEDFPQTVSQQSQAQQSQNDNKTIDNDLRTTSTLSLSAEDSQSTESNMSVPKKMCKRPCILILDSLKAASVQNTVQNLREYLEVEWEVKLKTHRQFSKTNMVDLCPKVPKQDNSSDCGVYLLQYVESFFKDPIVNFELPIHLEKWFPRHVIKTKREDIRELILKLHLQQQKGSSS
LGR2 inh: Drosophila LGR2 receptor signaling inhibition. HEK293 LGR2, CRE-luciferase, bursicon-stimulated, 4 h. inhibition, % at 9.99 µM. AID 720647. 0.35% of 380,000 active;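 active = drop in luminescence signal, shown as inhibition above about 50% in the replicate tests, limit read from the data, passing the limit was not always enough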;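 also: agonist challenge used bursicon conditioned medium at about half maximal strength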
The depositor's hits bear a star; x = no result shown.

SMILES	SENP6 inh	HSP90 refold inh	SENP8 block-1	SENP8 block-2	SENP7 block	LGR2 inh
C[C@@H]1CN([C@H](C)CO)C(=O)Cc2cc(NS(C)(=O)=O)ccc2O[C@H]1CN(C)S(=O)(=O)c1ccc(Cl)cc1	x	x	x	x	x	5
NC(=O)c1ccccc1N/C=C/C(=O)c1ccc(F)cc1	97*	0	-490	81*	91*	x
O=[N+]([O-])c1ccc(-c2csc(N3CCCCCC3)n2)cc1	-13	-1	28	5	1	-30
COc1ccc2c(c1)O/C(=C\c1sccc1C)C2=O	79*	-2	-86	50	71*	-100
COCCOCCn1c(/C=C/c2ccccc2)nc2ccccc21	74*	1	-381	61*	38	-60
CC(=O)Nc1ccc(NC(=O)CSc2cn(CC(=O)N3CCOCC3)c3ccccc23)cc1	-3	-2	14	5	3	-1
O=c1oc(Nc2ccccc2Cl)nc2ccccc12	x	9	-97	x	x	0
Cc1ccc(C(=O)NC2=NCCS2)cc1	2	12	x	-10	4	-21
CCCC(=O)N1c2ccccc2C(=C2SC(C(=O)OC)=C(C(=O)OC)S2)C(=S)C1(C)C	4	1	67*	6	5	x
COC(=O)c1cc2c(n1S(=O)(=O)c1ccc(C)cc1)C(=O)C(=O)c1[nH]cc(C(=O)OCc3ccccc3)c1-2	x	x	108*	x	x	x
CC1CCCC(C)N1/N=C/c1ccc(O)c(O)c1 (stereo not drawn)	1	-3	51*	12	8	-6
C[C@@H]1CN([C@@H](C)CO)C(=O)c2cc(NS(=O)(=O)c3ccc(F)cc3)ccc2O[C@@H](C)CCCCO[C@H]1CN(C)Cc1ccncc1	x	x	x	x	x	2
Oc1[nH]c2ccccc2c1C=Nc1ccccc1	67*	-2	38	46	62*	-69
CC(C)n1nnnc1-c1cccc(Cl)c1	7	-2	20	2	17	x
Cc1nn(-c2ccccn2)c2c1C(=O)C(Br)CC2 (stereo not drawn)	x	-6	66*	x	x	x
COc1ccc(NC(=O)C2CCC(N3C(=O)C4C5C=CC(C5)C4C3=O)CC2)cc1 (stereo not drawn)	-7	0	20	2	2	x
COc1ccc(CC2C(=O)NC(C)C(=O)N(C)C3Cc4ccc(cc4)Oc4cc(ccc4O)CC(C(=O)NC(C)C(=O)NC(C)C(=O)N2C)N(C)C3=O)cc1 (stereo not drawn)	x	x	-6	x	x	103*
O=C1/C(=C\c2cc(Cl)c(O)c(Cl)c2)SC(=S)N1Cc1ccccc1	x	-1	48*	x	x	0
Nc1c(C(=O)NCc2ccc(F)cc2)c2nc3ccccc3nc2n1CCCN1CCOCC1	78*	2	-250	80*	57*	x
C[C@@H]1CN([C@@H](C)CO)C(=O)Cc2cc(NC(=O)CCCN(C)C)ccc2O[C@@H]1CN(C)CC1CCCCC1	x	x	x	x	x	-12
CC(=O)Nc1ccc(S(=O)(=O)N2CCSC2c2ccccc2Cl)cc1 (stereo not drawn)	-7	-2	8	-4	-9	1
CC(Nc1cccc2ccccc12)C(=O)N/N=C/c1ccc([N+](=O)[O-])cc1 (stereo not drawn)	81*	4	-40	4	46	-13
C[C@H](CO)N1C[C@H](C)[C@H](CN(C)C(=O)Cc2ccccc2)OCCCC[C@H](C)Oc2ccc(NC(=O)c3ccncc3)cc2C1=O	x	x	x	x	x	10
C[C@@H]1CN([C@H](C)CO)C(=O)c2cccc(N(C)C)c2O[C@H]1CN(C)S(=O)(=O)c1ccc(F)cc1	x	x	x	x	x	8
CCOc1ccc(/C=C2/SC(=S)N(n3c(C)ccc3C)C2=O)cc1	2	1	41*	-4	-7	x
SMILES	SENP6 inh	HSP90 refold inh	SENP8 block-1	SENP8 block-2	SENP7 block	LGR2 inh
CCCN(C)C[C@H]1Oc2cc(C#Cc3cccc(F)c3)ccc2S(=O)(=O)N([C@H](C)CO)C[C@@H]1C	x	x	x	x	x	-15
Cc1ccc(C)c(S(=O)(=O)N(C(=O)c2ccncc2)c2ccc(OC(=O)c3ccncc3)cc2)c1	-11	3	9	-6	2	96*
O=[N+]([O-])c1cccc(-c2nc3ccc([N+](=O)[O-])cc3[nH]2)c1	99*	3	15	94*	93*	-64
CCOC(=O)c1ccc(NC(=S)NC(=O)c2cncc(Br)c2)cc1	-4	1	13	-3	-4	-10
Cc1ccccc1OCc1n(CC(=O)OC2CC(C)CCC2C(C)C)c2ccccc2[n+]1C (stereo not drawn)	-2	4	3	-15	1	75*
O=[N+]([O-])c1ccc(O)c(/C=N/Nc2nn[nH]n2)c1	1	4	7	0	-2	-14
CC(C)CC(=O)N1CCN(c2ccc([N+](=O)[O-])c(NCc3ccccc3)c2)CC1	-12	-1	54*	-4	3	x
O=C(O)O	x	5	x	x	x	x
O=C(c1cccn2c(=O)c3cc4ccccc4cc3nc12)N1CCN(c2ccccc2)CC1	45	0	x	28	70*	x
O=C(C[C@@H]1CC[C@H]2[C@@H](COC[C@H](O)CN2Cc2nccs2)O1)NCc1ccccc1F	x	x	x	x	x	6
CCN1C(=O)C(=CC=CN(C)c2ccccc2)SC1=S	x	x	62*	x	x	-109
Cc1cc(C)n2c(Nc3ccc4c(c3)OCCO4)c(-c3cc4ccccc4o3)nc2n1	x	x	-101	x	x	92*
CO[C@@H]1CN(C)C(=O)c2cc(NC(=O)c3ccc(Oc4ccccc4)cc3)ccc2OC[C@@H](C)N(C(C)=O)C[C@H]1C	x	x	x	x	x	-23
CCOC(=O)c1ccc(NC(=O)COc2ccccc2CNCCc2ccccc2)cc1	-23	5	12	-16	-2	71*
C/C=C/c1ccc2c(c1)O[C@@H](CN(C)C(C)=O)[C@@H](C)CN([C@H](C)CO)S2(=O)=O	x	x	x	x	x	-13
CC(=O)Oc1cc(O)c2c(=O)c(OC(C)=O)c(-c3ccc(OC(C)=O)c(OC(C)=O)c3)oc2c1	3	x	40*	8	-2	x
CCCc1cn(CC[C@@H]2CC[C@@H](NC(=O)CCN3CCCCC3)[C@@H](CO)O2)nn1	x	x	x	x	x	-7
COc1ccc(NC(=O)N(C)C[C@@H]2Oc3ccc(NC(=O)CCCCCC(=O)Nc4ccccc4N)cc3C(=O)N([C@H](C)CO)C[C@@H]2C)cc1	x	x	x	x	x	3
Cc1cc(C)c2c(n1)SCC(=O)N2CC(=O)Nc1cccc(Cl)c1	-4	31*	16	7	2	-1
O=C1NN(c2ccccc2)C(=O)/C1=C\c1cccc(OC(=O)c2cccs2)c1	12	-2	44*	29	5	x
CN1c2ccc(C3=CCCCC3)cc2[C@@H]2[C@@H](CCN2S(=O)(=O)c2ccccc2)[C@@H]1CO	x	x	x	x	x	6
O=C(Nc1ccc(N2CCN(c3ncccc3C(F)(F)F)CC2)nc1)c1cccs1	-25	5	15	-2	11	92*
N#Cc1c(/N=C/c2ccc(Br)s2)sc2c1CCC2	x	5	17	x	x	x
COc1cc(OC)cc(C(=O)Nc2nc3ccccc3[nH]2)c1	24	-4	-46	3	-7	x
C[C@@H]1CN([C@H](C)CO)C(=O)c2cc(C#CC3(O)CCCC3)cnc2O[C@@H]1CN(C)S(=O)(=O)c1ccccc1	x	x	x	x	x	0
C[C@@H]1CCCCO[C@@H](CN(C)S(=O)(=O)c2ccccc2)[C@H](C)CN([C@H](C)CO)C(=O)c2cc(NC(=O)c3ccccc3)ccc2O1	x	x	x	x	x	4
